From the supplement of paper PMC10849652
The full data set covers some 8,800 targets. This sample favours those with a hit. About 0.5% of all pairs of compound and target were hits. A number with no mark means an inactive call.

Columns and labels:
Test in all cases: log2 fold change, soluble protein after heating vs DMSO (PISA); higher = thermal stabilisation; K562 lysate, 10 uM; active = over 0.2 and 3.5 SD of the protein, either way, in both replicates (recomputed)
lapatinib = compound: CS(=O)(=O)CCNCc1ccc(-c2ccc3ncnc(Nc4ccc(OCc5cccc(F)c5)c(Cl)c4)c3c2)o1 [lapatinib]
Outline: (§1)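 To prepare the extract, K562 pellets were dounce-homogenised in PBS pH 7.4 with 1 mM MgCl2, giving crude material at 1 mg/mL protein. This was treated with 10 μM compound for 30 min, then heated in aliquots for 3 min over 48°C-58°C before pooling and addition of NP-40 to 0.5% at 4°C. Centrifugation at 21,000xg for 90 min left soluble protein in the supernatant, which TMTpro 16plex LC-MS/MS quantified with equalised channel sums. Results are log-two fold changes in thermal stability compared with solvent controls, from duplicates.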

crizotinib = compound: C[C@@H](Oc1cc(-c2cnn(C3CCNCC3)c2)cnc1N)c1c(Cl)ccc(F)c1Cl [crizotinib]
Outline: as §1

[1] = compound: C[C@H](C1=CC=C(C=C1)C(=O)NC2=C3C=CNC3=NC=C2)N
Outline: as §1

duvelisib = compound: C[C@H](Nc1ncnc2nc[nH]c12)c1cc2cccc(Cl)c2c(=O)n1-c1ccccc1 [duvelisib]
Outline: as §1

gandotinib = compound: Cc1cc(Nc2cc(CN3CCOCC3)c3nc(C)c(Cc4ccc(Cl)cc4F)n3n2)n[nH]1 [gandotinib]
Outline: as §1

tozasertib = compound: Cc1cc(Nc2cc(N3CCN(C)CC3)nc(Sc3ccc(NC(=O)C4CC4)cc3)n2)n[nH]1 [tozasertib]
Outline: as §1

doramapimod = compound: Cc1ccc(-n2nc(C(C)(C)C)cc2NC(=O)Nc2ccc(OCCN3CCOCC3)c3ccccc23)cc1 [doramapimod]
Outline: as §1

bafetinib = compound: Cc1ccc(NC(=O)c2ccc(CN3CC[C@H](N(C)C)C3)c(C(F)(F)F)c2)cc1Nc1nccc(-c2cncnc2)n1 [bafetinib]
Outline: as §1

[2] = compound: Cc1cccc(CC(=O)N2CCc3c2ccc(-c2cn(C)c4ncnc(N)c24)c3F)n1
Outline: as §1

nilotinib = compound: Cc1cn(-c2cc(NC(=O)c3ccc(C)c(Nc4nccc(-c5cccnc5)n4)c3)cc(C(F)(F)F)c2)cn1 [nilotinib]
Outline: as §1

[3] = compound: Cc1nc(Nc2n[nH]c3c2CN(C(=O)N[C@H](CN(C)C)c2ccccc2)C3(C)C)c2sccc2n1
Outline: as §1

dasatinib = compound: Cc1nc(Nc2ncc(C(=O)Nc3c(C)cccc3Cl)s2)cc(N2CCN(CCO)CC2)n1 [dasatinib]
Outline: as §1

[4] = compound: Cc1ncc(-c2ccnc(Nc3ccc(S(C)(=O)=O)cc3)n2)n1C(C)C
Outline: as §1

[5] = compound: Cn1cc(-c2ccc3c(c2)CCN3C(=O)Cc2cccc(C(F)(F)F)c2)c2c(N)ncnc21
Outline: as §1

quisinostat = compound: Cn1cc(CNCC2CCN(c3ncc(C(=O)NO)cn3)CC2)c2ccccc21 [quisinostat]
Outline: as §1

tipifarnib = compound: Cn1cncc1[C@@](N)(c1ccc(Cl)cc1)c1ccc2c(c1)c(-c1cccc(Cl)c1)cc(=O)n2C [tipifarnib]
Outline: as §1

[6] = compound: NC(=O)Nc1cc(-c2cccc(F)c2)sc1C(=O)N[C@H]1CCCNC1
Outline: as §1

[7] = compound: NC(=O)c1cnc(N[C@@H]2CCCC[C@@H]2N)nc1Nc1cccc(-n2nccn2)c1
Outline: as §1

[8] = compound: NC1(c2ccc(-c3nc4ccn5c(=O)[nH]nc5c4cc3-c3ccccc3)cc2)CCC1
Outline: as §1

pictilisib = compound: CS(=O)(=O)N1CCN(Cc2cc3nc(-c4cccc5[nH]ncc45)nc(N4CCOCC4)c3s2)CC1 [pictilisib]
Outline: as §1

Sequence of UniProt O75534 (O75534 whole entry, looked up): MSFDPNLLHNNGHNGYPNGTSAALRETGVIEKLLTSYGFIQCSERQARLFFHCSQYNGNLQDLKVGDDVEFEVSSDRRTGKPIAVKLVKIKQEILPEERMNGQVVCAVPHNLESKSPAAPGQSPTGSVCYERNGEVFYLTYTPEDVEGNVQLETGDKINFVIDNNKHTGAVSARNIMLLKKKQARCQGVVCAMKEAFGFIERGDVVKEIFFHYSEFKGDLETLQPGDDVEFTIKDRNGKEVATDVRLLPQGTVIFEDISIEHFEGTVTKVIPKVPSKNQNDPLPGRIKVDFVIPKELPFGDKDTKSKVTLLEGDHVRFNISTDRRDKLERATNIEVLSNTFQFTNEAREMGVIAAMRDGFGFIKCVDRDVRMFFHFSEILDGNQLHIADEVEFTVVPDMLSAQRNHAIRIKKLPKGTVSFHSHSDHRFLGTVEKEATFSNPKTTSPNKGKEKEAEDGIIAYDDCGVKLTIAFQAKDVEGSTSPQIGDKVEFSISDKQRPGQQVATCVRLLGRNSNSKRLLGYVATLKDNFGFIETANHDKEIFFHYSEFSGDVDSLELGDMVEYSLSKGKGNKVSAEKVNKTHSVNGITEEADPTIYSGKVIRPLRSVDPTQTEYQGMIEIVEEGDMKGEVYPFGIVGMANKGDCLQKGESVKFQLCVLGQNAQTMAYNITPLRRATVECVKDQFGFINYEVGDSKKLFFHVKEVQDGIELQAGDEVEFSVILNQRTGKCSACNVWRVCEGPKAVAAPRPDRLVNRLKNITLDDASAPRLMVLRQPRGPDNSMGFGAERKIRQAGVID
Sequence of UniProt Q13948 (Q13948 whole entry, looked up): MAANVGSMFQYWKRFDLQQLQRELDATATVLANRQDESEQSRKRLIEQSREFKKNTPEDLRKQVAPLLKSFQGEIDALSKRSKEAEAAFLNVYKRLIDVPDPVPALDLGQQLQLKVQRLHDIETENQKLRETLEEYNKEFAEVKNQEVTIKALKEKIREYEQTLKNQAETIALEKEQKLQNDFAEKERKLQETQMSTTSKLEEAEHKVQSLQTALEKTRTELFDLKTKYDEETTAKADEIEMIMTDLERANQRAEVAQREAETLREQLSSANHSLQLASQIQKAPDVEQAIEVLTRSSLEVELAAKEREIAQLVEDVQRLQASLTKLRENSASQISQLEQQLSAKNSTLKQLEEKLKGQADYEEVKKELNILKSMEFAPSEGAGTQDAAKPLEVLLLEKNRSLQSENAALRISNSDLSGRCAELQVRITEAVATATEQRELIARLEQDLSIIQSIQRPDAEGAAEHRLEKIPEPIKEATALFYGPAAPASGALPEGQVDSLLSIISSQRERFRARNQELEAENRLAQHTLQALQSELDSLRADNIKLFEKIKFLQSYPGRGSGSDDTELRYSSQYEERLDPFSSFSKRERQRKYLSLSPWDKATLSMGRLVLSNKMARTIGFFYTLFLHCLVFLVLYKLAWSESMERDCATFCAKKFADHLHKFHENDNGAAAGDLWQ
Sequence of UniProt O95715 (O95715 whole entry, looked up): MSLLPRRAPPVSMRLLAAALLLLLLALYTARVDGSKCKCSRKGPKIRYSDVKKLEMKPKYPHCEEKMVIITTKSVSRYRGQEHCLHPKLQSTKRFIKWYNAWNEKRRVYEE
Sequence of UniProt Q15398 (Q15398 whole entry, looked up): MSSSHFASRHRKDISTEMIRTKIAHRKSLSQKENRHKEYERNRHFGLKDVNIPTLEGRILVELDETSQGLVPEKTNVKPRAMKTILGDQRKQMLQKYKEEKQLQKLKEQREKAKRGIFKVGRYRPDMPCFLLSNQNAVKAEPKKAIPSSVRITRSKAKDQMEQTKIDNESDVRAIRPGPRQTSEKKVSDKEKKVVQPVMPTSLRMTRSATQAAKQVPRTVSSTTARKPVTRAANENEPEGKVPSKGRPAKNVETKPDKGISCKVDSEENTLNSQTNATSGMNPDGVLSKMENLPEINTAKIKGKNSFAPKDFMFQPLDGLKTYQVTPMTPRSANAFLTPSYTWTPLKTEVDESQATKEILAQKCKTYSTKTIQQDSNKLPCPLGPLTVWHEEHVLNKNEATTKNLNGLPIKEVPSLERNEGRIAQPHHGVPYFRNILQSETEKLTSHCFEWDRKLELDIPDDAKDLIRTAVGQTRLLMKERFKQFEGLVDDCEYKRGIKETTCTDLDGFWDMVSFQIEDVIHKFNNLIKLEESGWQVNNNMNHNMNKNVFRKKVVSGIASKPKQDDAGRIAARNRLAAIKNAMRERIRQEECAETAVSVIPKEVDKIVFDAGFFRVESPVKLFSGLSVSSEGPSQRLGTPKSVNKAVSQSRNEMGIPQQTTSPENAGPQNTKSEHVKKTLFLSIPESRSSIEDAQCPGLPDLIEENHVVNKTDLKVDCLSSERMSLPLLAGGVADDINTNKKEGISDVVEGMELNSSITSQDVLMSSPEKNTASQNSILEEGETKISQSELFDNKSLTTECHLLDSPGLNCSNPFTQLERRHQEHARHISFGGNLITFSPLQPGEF
Sequence of UniProt Q6P3W2 (Q6P3W2 whole entry, looked up): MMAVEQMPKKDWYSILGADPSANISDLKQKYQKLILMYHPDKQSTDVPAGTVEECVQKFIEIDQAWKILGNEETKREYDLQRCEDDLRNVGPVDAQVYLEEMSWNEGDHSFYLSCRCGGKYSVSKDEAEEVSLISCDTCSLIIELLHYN
Sequence of UniProt Q96SQ9 (Q96SQ9 whole entry, looked up): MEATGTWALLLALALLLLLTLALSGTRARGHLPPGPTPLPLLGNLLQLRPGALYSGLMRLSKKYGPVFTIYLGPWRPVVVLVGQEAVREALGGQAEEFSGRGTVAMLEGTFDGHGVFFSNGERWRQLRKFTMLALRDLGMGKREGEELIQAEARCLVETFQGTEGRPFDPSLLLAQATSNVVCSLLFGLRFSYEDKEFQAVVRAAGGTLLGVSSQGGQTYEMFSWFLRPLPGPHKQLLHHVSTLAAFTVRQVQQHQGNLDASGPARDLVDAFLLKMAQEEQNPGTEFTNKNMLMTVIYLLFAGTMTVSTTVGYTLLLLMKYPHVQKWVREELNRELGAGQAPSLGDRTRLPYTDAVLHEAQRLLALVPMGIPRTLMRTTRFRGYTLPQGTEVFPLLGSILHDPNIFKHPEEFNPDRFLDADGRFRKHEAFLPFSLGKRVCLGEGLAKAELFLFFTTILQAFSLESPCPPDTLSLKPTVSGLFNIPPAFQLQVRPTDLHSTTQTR
Sequence of UniProt Q9H8M5 (Q9H8M5 whole entry, looked up): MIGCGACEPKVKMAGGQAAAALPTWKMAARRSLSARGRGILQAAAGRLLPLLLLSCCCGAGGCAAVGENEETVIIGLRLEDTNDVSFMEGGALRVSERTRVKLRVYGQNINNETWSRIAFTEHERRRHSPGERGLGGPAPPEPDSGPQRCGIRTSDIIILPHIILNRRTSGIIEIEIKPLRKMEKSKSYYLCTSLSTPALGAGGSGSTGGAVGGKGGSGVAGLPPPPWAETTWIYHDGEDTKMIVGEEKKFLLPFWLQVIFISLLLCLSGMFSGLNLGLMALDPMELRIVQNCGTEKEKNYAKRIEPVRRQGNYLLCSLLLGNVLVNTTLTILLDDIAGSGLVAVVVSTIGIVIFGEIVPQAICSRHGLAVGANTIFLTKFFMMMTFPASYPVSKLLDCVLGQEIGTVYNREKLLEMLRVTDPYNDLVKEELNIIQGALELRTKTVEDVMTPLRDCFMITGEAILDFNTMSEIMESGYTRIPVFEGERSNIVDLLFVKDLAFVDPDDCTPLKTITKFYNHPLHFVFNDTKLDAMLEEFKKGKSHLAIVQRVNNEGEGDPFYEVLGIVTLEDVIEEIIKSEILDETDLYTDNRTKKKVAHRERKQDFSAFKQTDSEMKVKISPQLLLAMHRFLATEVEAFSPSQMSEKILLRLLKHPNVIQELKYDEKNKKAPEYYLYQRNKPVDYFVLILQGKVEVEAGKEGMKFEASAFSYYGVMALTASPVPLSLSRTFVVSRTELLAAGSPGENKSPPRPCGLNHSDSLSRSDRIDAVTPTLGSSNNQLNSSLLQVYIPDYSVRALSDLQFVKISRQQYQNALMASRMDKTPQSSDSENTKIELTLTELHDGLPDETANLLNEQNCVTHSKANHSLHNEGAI
Sequence of UniProt Q9Y600 (Q9Y600 whole entry, looked up): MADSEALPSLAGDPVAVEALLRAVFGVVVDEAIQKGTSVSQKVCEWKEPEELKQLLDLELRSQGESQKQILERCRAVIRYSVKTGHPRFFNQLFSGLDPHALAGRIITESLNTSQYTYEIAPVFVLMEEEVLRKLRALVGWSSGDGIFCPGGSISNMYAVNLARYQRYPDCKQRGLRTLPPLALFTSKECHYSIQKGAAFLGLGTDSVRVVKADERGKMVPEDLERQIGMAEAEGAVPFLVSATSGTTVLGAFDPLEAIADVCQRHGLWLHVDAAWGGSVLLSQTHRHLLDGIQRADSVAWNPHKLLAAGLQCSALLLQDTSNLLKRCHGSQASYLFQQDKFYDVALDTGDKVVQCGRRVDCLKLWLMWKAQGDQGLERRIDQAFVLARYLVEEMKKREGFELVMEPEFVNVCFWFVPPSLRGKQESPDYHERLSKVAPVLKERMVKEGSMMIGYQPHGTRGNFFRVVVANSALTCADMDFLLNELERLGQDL
Sequence of UniProt Q8WXC6 (Q8WXC6 whole entry, looked up): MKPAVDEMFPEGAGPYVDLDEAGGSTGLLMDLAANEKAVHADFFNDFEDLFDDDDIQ
Sequence of UniProt P48729 (P48729 whole entry, looked up): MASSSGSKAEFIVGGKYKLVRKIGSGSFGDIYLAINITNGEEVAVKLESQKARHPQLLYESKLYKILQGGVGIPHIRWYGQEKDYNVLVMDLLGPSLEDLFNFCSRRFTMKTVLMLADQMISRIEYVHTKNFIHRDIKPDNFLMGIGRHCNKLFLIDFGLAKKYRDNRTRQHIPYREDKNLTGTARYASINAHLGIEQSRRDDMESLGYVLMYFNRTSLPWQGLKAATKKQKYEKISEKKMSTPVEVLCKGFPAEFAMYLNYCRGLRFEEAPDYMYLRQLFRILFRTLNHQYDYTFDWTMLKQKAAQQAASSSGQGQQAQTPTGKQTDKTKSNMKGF

| Target | log2 fold change (lapatinib) | log2 fold change (crizotinib) | log2 fold change [1] | log2 fold change (duvelisib) | log2 fold change (gandotinib) | log2 fold change (tozasertib) | log2 fold change (doramapimod) | log2 fold change (bafetinib) | log2 fold change [2] | log2 fold change (nilotinib) | log2 fold change [3] | log2 fold change (dasatinib) | log2 fold change [4] | log2 fold change [5] | log2 fold change (quisinostat) | log2 fold change (tipifarnib) | log2 fold change [6] | log2 fold change [7] | log2 fold change [8] | log2 fold change (pictilisib) |
| --- | --- | --- | --- | --- | --- | --- | --- | --- | --- | --- | --- | --- | --- | --- | --- | --- | --- | --- | --- | --- |
| CLIP1 isoform 1 (UniProt P30622) | 0.006 | 0.023 | -0.023 | 0.004 | 0.036 | 0.001 | 0.011 | -0.003 | -0.01 | -0.01 | 0.01 | 0.022 | 0.013 | 0.001 | 0.008 | 0.002 | -0.004 | -0.002 | -0.002 |  |
| CSDE1 isoform 3 (UniProt O75534) | 0.184 | -0.179 | 0.139 |  | -0.043 |  | 0.055 | 0.126 | -0.058 | 0.064 | -0.135 |  | 0.016 |  | 0.022 | -0.02 | -0.085 | -0.021 |  | -0.141 |
| DNM2 isoform 4 (UniProt P50570) | 0.031 | 0.014 | -0.16 | 0.015 | -0.134 | -0.084 | 0.066 |  | 0.16 | 0.078 | -0.018 | -0.095 | -0.03 | 0.162 | 0.025 | -0.12 | 0.088 | 0.044 | -0.181 |  |
| CNOT2 (UniProt F8VRS8) |  |  |  |  |  |  |  |  |  |  |  |  |  |  |  |  |  |  | -0.122 |  |
| CSNK1A1 isoform 3 (UniProt P48729) |  |  |  | -0.077 |  |  |  |  |  |  |  | 0.048 |  | -0.183 |  |  |  |  |  |  |
| CYP2S1 isoform 2 (UniProt Q96SQ9) | 0.316 | 0.023 |  | -0.075 |  | -0.023 | -0.057 |  |  |  |  | 0.116 |  | 0.093 | 0.014 |  | -0.135 | 0.054 | -0.056 |  |
| CLASP1 isoform 4 (UniProt Q7Z460) |  |  |  |  |  |  |  |  |  | -0.113 | 0.126 |  | 0.09 |  |  | -0.301 |  |  | 0.111 |  |
| DHX32 (UniProt Q7L7V1) |  | -0.03 | -0.013 |  | -0.01 | 0.108 | 0.012 |  | -0.077 | -0.025 | -0.027 |  | -0.044 |  | -0.015 | -0.061 | 0.142 |  | 0.108 |  |
| DBF4 (UniProt Q9UBU7) |  | -0.031 | -0.409 (active) | 0.004 | 0.059 | -0.009 | -0.018 | -0.028 | 0.035 | 0.05 | 0 | 0.091 | 0.17 | -0.021 | 0.038 | -0.146 | 0.043 |  | 0.07 | 0 |
| COL12A1 (UniProt Q99715) | -0.117 | -0.031 |  | 0.086 |  | -0.021 | 0.88 |  |  |  |  | -0.097 |  | 0.198 | -0.056 |  | 0.166 | 0.827 | -0.154 |  |
| CNNM2 (UniProt Q9H8M5) | 0.006 | 0.021 | -0.039 | 0.041 | -0.064 | -0.078 | -0.026 |  | 0.036 |  |  | -0.021 |  | -0.044 | 0.217 |  | -0.077 | -0.001 | -0.006 |  |
| DLGAP5 isoform 3 (UniProt Q15398) |  |  | -0.176 | -0.098 | 0.05 |  |  | 0.031 | -0.505 |  |  | 0.017 |  | 0.18 |  |  |  |  |  | 0.092 |
| CLASP2 (UniProt O75122) | 0.003 | 0.127 | -0.086 |  | -0.031 | 0.052 | -0.001 | -0.199 | 0.067 | 0.013 | -0.14 |  | -0.061 |  | -0.135 | -0.242 | -0.058 | 0.205 |  |  |
| DDR1 isoform 5 (UniProt Q08345) |  | -0.712 (active) | 0.097 | -0.051 | -0.305 |  |  | 0.101 | 0.007 | 0.036 | 0.013 | 0.083 | -0.216 | 0.103 | 0.045 | -0.012 | -0.054 |  |  | -0.075 |
| COL6A3 (UniProt P12111) |  | -0.023 | -0.04 | 0.013 | -0.036 |  | 0.032 | 0.036 | 0.048 | 0.05 | 0.151 | 0.032 | 0.02 | -0.055 | 0.123 | -0.009 | 0 |  | -0.155 | -0.019 |
| CUX1 isoform 2 (UniProt Q13948) | -0.168 | -0.073 | 0.104 | 0.014 | 0.041 | 0.057 | -0.12 |  | -0.089 |  |  | 0.001 |  | 0.101 | 0.072 |  | -0.026 | -0.073 | 0.012 |  |
| DCTN1 isoform 4 (UniProt Q14203) | -0.039 | -0.031 | 0.054 | -0.032 | 0.121 | 0.173 | -0.103 |  | -0.239 | 0.304 | -0.331 | -0.163 | -0.288 | -0.051 | -0.064 | -0.064 | 0.074 | 0.139 | 0.169 |  |
| COPS9 (UniProt Q8WXC6) | 0.148 |  |  |  |  |  |  |  |  |  |  |  |  |  |  |  |  | -0.074 | 0.214 |  |
| CLIP1, A0A3B3ITA2 |  | -0.033 | -0.222 |  | 0.55 |  | -0.138 |  | 0.269 |  |  |  |  |  | -0.169 |  | 0.017 |  |  |  |
| DDAH1 (UniProt O94760) | 0.011 | 0 | 0.059 | 0.186 | -0.039 | -0.044 | -0.058 |  | 0.196 |  |  | -0.244 |  | 0.174 | -0.013 |  | -0.003 | -0.034 | -0.016 |  |
| CSAD isoform 3 (UniProt Q9Y600) |  | -0.123 |  |  |  |  | 0.035 | 0.046 |  |  |  |  |  |  | -0.035 |  | -0.001 |  | -0.153 | -0.123 |
| CXCL14 (UniProt O95715) |  |  |  |  |  | -0.021 |  | -0.649 |  |  |  |  |  |  |  |  |  |  |  | -0.083 |
| CSNK2A1, A0A2R8Y4D6 | -0.132 |  |  |  |  |  |  |  |  |  |  |  |  |  |  |  |  | 0.085 |  |  |
| DNAJC24 (UniProt Q6P3W2) | 0.006 | 0.074 | 0.152 | -0.025 | -0.162 | 0.073 | 0.042 |  | -0.134 | 0 | -0.093 | 0.062 | 0.02 | -0.039 | -0.042 | 0.063 | 0.054 | -0.041 | -0.015 |  |
| CNK3/IPCEF1 isoform 2 (UniProt G9CGD6) |  |  | -1.84 (active) | 0.129 | 0.326 | 0.105 |  |  | 0.4 |  |  | -0.131 |  | 0.002 |  |  |  |  | 0.168 |  |
| CSRP2 (UniProt Q16527) |  | -0.157 | -0.018 |  | -0.068 | 0.118 | 0.051 | 0.072 | 0.052 |  |  |  |  |  | -0.012 |  | 0.068 |  |  | -0.063 |
| CHFR (UniProt Q96EP1) | -0.062 | -0.051 |  | 0.023 |  | -0.063 | -0.012 |  |  | 0.035 | 0.082 | 0.017 | 0.019 | 0.049 | 0.02 | 0.013 | 0.036 | 0.246 | 0.005 |  |
